The source made the active and inactive calls. Rule for the calls: active = hit-call score of the fitted dose curve at least 0.9, where 1 is the maximum; inactive = score below 0.9.
assay: BSK_BE3C_SRB: Viability Assessment in the BioMAP Diversity Plus: BE3C Assay (AID 2283028); details: primary human bronchial epithelial cells;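 for AC50: fitted both ways so AC50 may mark signal gain or loss versus DMSO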
Procedure: BSK_BE3C is a cell-based, multiplexed-readout assay that uses bronchial epithelial cell, a human lung primary cell, with measurements taken at 24 hours after chemical dosing in a 96-well plate.BSK_BE3C_SRB is an assay component measured in the BSK_BE3C assay. It measures 0.1% sulforhodamine related to cell death using Sulforhodamine staining technology.Data from the assay component BSK_BE3C_SRB was analyzed into 1 assay endpoint. This assay endpoint, BSK_BE3C_SRB, was analyzed with bidirectional fitting relative to DMSO as the negative control and baseline of activity. Using a type of viability reporter, gain or loss-of-signal activity can be used to understand changes in the signaling. Furthermore, this assay endpoint can be referred to as a primary readout, because this assay has produced multiple assay endpoints where this one serves a signaling function. To generalize the intended target to other relatable targets, this assay endpoint is annotated to the cell morphology intended target family, where the subfamily is cell conformation.
The levels of cell surface (or secreted, indicated by the prefix "s") biomarker endpoints were measured by ELISA. Overt cytotoxicity to cells in confluent adherent cultures (all systems other than the BT system) was assessed by measuring total protein levels using sulforhodamine B (SRB) staining in parallel cultures at the time of biomarker measurements, indicated as SRB endpoints. For proliferation assays for adherent cell types, individual cell types are cultured at sub-confluence and relative cell numbers quantified by SRB staining at time points optimized for each system (48 h: 3C and CASM3C systems; 72 h: BT and HDF3CGF systems; 96 h: SAg system). SRB was performed by staining cells with 0.1% SRB after fixation with 10% TCA and reading wells at 560 nm.Viability and proliferation of PBMC (T cells) was quantified by Alamar Blue reduction for the SAg and BT systems. For PBMC viability (referred to as PBMC Cytotoxicity within the assay endpoint names), cells were plated (75,000/well in a 96-well plate) and then chemical samples added for 1 h before addition of activators, SEB and TSST-1 (20 ng/mL final concentration each). Cells were incubated for 90 h. Then, Alamar Blue (20 uL/well) (Invitrogen, Cat DAL1100) was added for 6 h, and the plates were read with a fluorescence microplate reader at 546/580 nm (excitation/emission). For PBMC proliferation, cells were plated and activated as above but incubated for only 16 h prior to addition of Alamar Blue. Plates were read after 6 h.

Q: For `CCCCCCCCCCCCCCCCCC(=O)OCC(CC)CCCC` (stereo not given), which outcome is on record?
A: inactive

Q: Which outcome does the source give for `CC(=O)/C=C/C1=C(C)CCCC1(C)C` here?
A: inactive

Q: Which outcome does the source give for `c1ccc2c(c1)c1cccc3ccc4cccc2c4c31` here?
A: inactive

Q: With `COc1cc(C=O)ccc1OC(=O)C(C)C` as the molecule, how does the outcome read?
A: inactive

Q: With `Cc1ccc2n[nH]nc2c1` as the molecule, how does the outcome read?
A: inactive

Q: Which outcome does the source give for `CC(=O)[C@H]1CC[C@H]2[C@@H]3CC=C4C[C@@H](O)CC[C@]4(C)[C@H]3CC[C@]12C` here?
A: inactive

Q: Which outcome does the source give for `CC(C)(COC(=O)c1ccccc1)COC(=O)c1ccccc1` here?
A: inactive

Q: Which outcome does the source give for `CC[Si](OC(C)=O)(OC(C)=O)OC(C)=O` here?
A: inactive

Q: For `Cc1ccc(O)c(C(C)(C)C)c1`, which AC50 is on record?
A: 31.9 µM (active)

Q: For `Nc1cc([N+](=O)[O-])ccc1O`, which outcome is on record?
A: inactive

Q: With `c1ccc2sc(SN(C3CCCCC3)C3CCCCC3)nc2c1` as the molecule, how does the outcome read?
A: inactive

Q: For `CCCCC/C=C/C=C/C=O`, which AC50 is on record?
A: 30.3 µM (active)

Q: With `Nc1cc([N+](=O)[O-])ccc1Cl` as the molecule, how does the outcome read?
A: inactive

Q: With `C=CCOC(=O)CCC1CCCCC1` as the molecule, how does the outcome read?
A: inactive

Q: For `O=C(O)c1ccc([N+](=O)[O-])cc1`, which outcome is on record?
A: inactive

Q: For `C=C[Si](OCC)(OCC)OCC`, which outcome is on record?
A: inactive

Q: Which outcome does the source give for `O=[N+]([O-])c1cc(C(F)(F)F)ccc1Cl` here?
A: inactive

Q: For `O=C1OC2(c3cc(Br)c(O)c(Br)c3Oc3c2cc(Br)c(O)c3Br)c2c(Cl)c(Cl)c(Cl)c(Cl)c21`, which AC50 is on record?
A: 0.608 µM (active)

Q: With `CC1COc2ccccc2N1C(=O)C(Cl)Cl` (stereo not given) as the molecule, how does the outcome read?
A: inactive

Q: For `Cc1ccc(Nc2ccc(O)c3c2C(=O)c2ccccc2C3=O)cc1`, which outcome is on record?
A: inactive

Q: Which outcome does the source give for `Cc1cc(C2(c3cc(C)c(O)cc3C)OS(=O)(=O)c3ccccc32)c(C)cc1O` here?
A: inactive

Q: For `CC1CCC(C(C)CS)CC1S` (stereo not given), which AC50 is on record?
A: 29.9 µM (active)

Q: For `CC(=O)Nc1ccccc1O`, which outcome is on record?
A: inactive

Q: For `CCc1c(C)cc(N)c(CC)c1N`, which outcome is on record?
A: inactive

Q: For `OC1OC[C@@H](O)[C@H](O)[C@H]1O` (stereo not given in full), which outcome is on record?
A: inactive

Q: With `C[C@H]1C[C@@H]2[C@H]([C@@H](O)C[C@@]3(C)[C@H]2CC[C@]3(O)C(=O)CO)[C@@]2(C)C=CC(=O)C=C12` as the molecule, how does the outcome read?
A: inactive

Q: With `CC(C)Oc1ccccc1O` as the molecule, how does the outcome read?
A: inactive

Q: For `O=C=NC1CCC(CC2CCC(N=C=O)CC2)CC1` (stereo not given), which outcome is on record?
A: inactive

Q: Which outcome does the source give for `O=C(O)C[C@H](O)C[C@H](O)/C=C/c1c(C2CC2)nc2ccccc2c1-c1ccc(F)cc1` here?
A: inactive

Q: Which outcome does the source give for `CC(=O)O[C@]1(C(C)=O)CC[C@H]2[C@@H]3C[C@H](C)C4=CC(=O)CC[C@]4(C)[C@H]3CC[C@@]21C` here?
A: inactive

Q: Which outcome does the source give for `CCCCCCCCCC=O` here?
A: inactive

Q: With `CCCCC(CC)COC(=O)/C=C\C(=O)OCC(CC)CCCC` (stereo not given) as the molecule, how does the outcome read?
A: inactive

Q: Which outcome does the source give for `CCCCCCCCC=O` here?
A: inactive

Q: For `CN(CCOc1ccc(CC2SC(=O)NC2=O)cc1)c1ccccn1` (stereo not given), which outcome is on record?
A: inactive

Q: With `CC(=O)OCCC(C)CC(C)(C)C` (stereo not given) as the molecule, how does the outcome read?
A: inactive

Q: For `BrC1CCC(Br)C(Br)CCC(Br)C(Br)CCC1Br` (stereo not given), which outcome is on record?
A: inactive

Q: Which outcome does the source give for `CCC(=O)OCc1ccccc1` here?
A: inactive

Q: With `CNC[C@H](O)c1cccc(O)c1` as the molecule, how does the outcome read?
A: inactive

Q: For `N#Cc1ccc(CC(=NNC(=O)Nc2ccc(OC(F)(F)F)cc2)c2cccc(C(F)(F)F)c2)cc1`, which outcome is on record?
A: inactive

Q: With `O=C(O)c1cn(-c2ccc(F)cc2)c2cc(N3CCNCC3)c(F)cc2c1=O` as the molecule, how does the outcome read?
A: inactive

— PubChem BioAssay (EPA / NIEHS)
